Reference: the supplement of paper PMC6555819

test system: THRa:RXRa (NR concentration 90 nM, RXRa partner concentration 90 nM); assay: PBM binding z-score (relative to random genomic background probes); higher = stronger binding; sequences stand for … in GC…GCGATTGACAGCGTAGAATGAAGG
In short: (§1)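 Binding z-scores take random background probes as their reference. They come from custom Agilent 4×180K protein-binding microarrays incubated 1 h with ligand-free nuclear receptor dimers, with antibodies against each partner (one per run) detecting binding. Scanned fluorescence was regression-normalized.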

First: ATATGTAGGTTAGCTGGGGTCACTCAGACTAGGC
Second: CCGACTGGGGCAAAGGTTACCCTACTCAGTACGA
The PBM binding z-score of the first is higher: 5.18 for the first, 1.72 for the second.

Going from CCTAGTTGGTCAAGGTCACAGACGCTATAGGTAC to TAGCCTAGGTCATTGGGCCAGTTTAGTACGCATC, the PBM binding z-score falls from 4.13 to 3.03.

Compared with CCTTACGGGTCACGATGTTATAGCACGACGAGCG, CGAACGAGGGCATGAGTTGATTGCAAATGCCGAT is lower in PBM binding z-score: 2.88 for the first, 1.22 for the second.

First: TCAGACAGGTGAAGGTAAATCAGGTACGCAGTCG
Second: AGTCAAAGTTCAGTACGAGGTAACGTAAAGCACG
The PBM binding z-score of the first is lower: 1.58 for the first, 3.64 for the second.

Going from CGTCCAAGGTCAGCAGTTCAGTGAAAGCGACGTG to ATCGCTAGGTAAAGTTCAGTGAAAGATCGATAGA, the PBM binding z-score falls from 3.78 to 0.617.

Compared with ATATGTATGTTAGCTGGGGTCATTCAGACTAGGC, TCTTGTAGATCAATAGAGGTTAGGAAAGTGCGCT is lower in PBM binding z-score: 4.27 for the first, 2 for the second.

Going from TCTTCTAGATCAAGCAGGTTAAGAAAGCCTGAGT to CCTGCTAGGTCATGGACAGCTAATCTACAGTATG, the PBM binding z-score rises from 0.295 to 2.9.

Going from TCTCGGAGGACACGATAGGTCAGAGCTCGACATC to GCGACTGGGGCAAAGCAGGTTACAATAAGGTTGG, the PBM binding z-score rises from 2.47 to 3.11.

First: TCATATAGGTAAAGGAGAAAGTCGAACGATATGA
Second: CGAACGAGGGCATGAGTTGATAACAAATGCCGAT
The PBM binding z-score of the first is lower: -0.227 for the first, 1.19 for the second.

First: GCGACTCGGGCATCAGCAGGTTACCATAACTTAA
Second: CCTACTGGCCCATTCAGAGGTCATTGATCATATG
The PBM binding z-score of the first is lower: 0.266 for the first, 3.04 for the second.

Compared with GGAACGAGGGCAAGTAGATAGCAGAGTTTGATGG, TCGAGAAGGTTAGTCGGGGCATTCAGCCAACATA is higher in PBM binding z-score: 0.882 for the first, 1.79 for the second.

First: ATCTCTAGGTAACAAGTTCACTGAAAGAGAGGAC
Second: ACTAGCAGGCCAAGTTTGGGTCTCTCAAACAAAG
The PBM binding z-score of the first is higher: 2.12 for the first, -0.042 for the second.

First: TCTAGTTGGTCAAAGGGCACACACTCGAAATGCG
Second: CCTTACGGCTCACTCCAGGTTATAGCATCGGAGT
The PBM binding z-score of the first is lower: 1.12 for the first, 1.15 for the second.

Compared with ATCTCTAGGTAAAAGATCAGTGAATCCCGAGGAT, CCAGACAGGTGCAAGGTAACTCAGTCTGGTACGC is higher in PBM binding z-score: 0.298 for the first, 0.379 for the second.

First: ATATGTAGATTAGCTGGGGTCATTCAGACTAGGC
Second: ATAGACAGGTGATGAAGGTAACTCAGGCTATCAT
The PBM binding z-score of the first is higher: 4.26 for the first, 0.901 for the second.

Going from TAGCCAAGGTCATGCGGGCCAGTATAGTGTCGGC to GCTGCTAGGTCAAGTTGGTCAGCTAACGGGTACG, the PBM binding z-score falls from 4.14 to 2.96.

First: ATCTCTAGGTAACAAGTTCAGTTAAAGAGAGGAC
Second: ATACCAAGGTGATCGTGAGGTAGTTGATACTAAC
The PBM binding z-score of the first is higher: 1.73 for the first, 1.5 for the second.

First: AGAATGAGGTTATTAAGACCAGGGAATTGCGGTC
Second: TCTTGTAGATCAAGCAGGTTAAGAGAGCCTGAGT
The PBM binding z-score of the first is higher: 2.17 for the first, 0.276 for the second.

Compared with CAGCCTAGGGCAGGGCCAGTATAGGAGGAACGTT, CATACAGGGTCAGCTAGGCCAGAGGAGGGACGGC is higher in PBM binding z-score: -0.901 for the first, 2.75 for the second.

First: ATATGTAGGTTAAGGGTCATTCACGTTGGTTCGC
Second: ATCGAAAGGTCGATGAGGTGAGTATACACCGTTT
The PBM binding z-score of the first is lower: 3.36 for the first, 3.75 for the second.

test system: THRa homodimer (NR concentration 90 nM); assay: as above
In short: as §1

First: ATATGTAGGTTAGCTGGGGTCACTCAGACTAGGC
Second: CCGACTGGGGCAAAGGTTACCCTACTCAGTACGA
The PBM binding z-score of the first is higher: 3.2 for the first, 0.249 for the second.

Compared with CCTAGTTGGTCAAGGTCACAGACGCTATAGGTAC, TAGCCTAGGTCATTGGGCCAGTTTAGTACGCATC is lower in PBM binding z-score: 4.27 for the first, 1 for the second.

First: CCTTACGGGTCACGATGTTATAGCACGACGAGCG
Second: CGAACGAGGGCATGAGTTGATTGCAAATGCCGAT
The PBM binding z-score of the first is higher: 0.472 for the first, -0.209 for the second.

Compared with TCAGACAGGTGAAGGTAAATCAGGTACGCAGTCG, AGTCAAAGTTCAGTACGAGGTAACGTAAAGCACG is higher in PBM binding z-score: 0.468 for the first, 1.21 for the second.

First: CGTCCAAGGTCAGCAGTTCAGTGAAAGCGACGTG
Second: ATCGCTAGGTAAAGTTCAGTGAAAGATCGATAGA
The PBM binding z-score of the first is higher: 2.45 for the first, -0.888 for the second.

Compared with ATATGTATGTTAGCTGGGGTCATTCAGACTAGGC, TCTTGTAGATCAATAGAGGTTAGGAAAGTGCGCT is lower in PBM binding z-score: 2.96 for the first, -0.0407 for the second.

Compared with TCTTCTAGATCAAGCAGGTTAAGAAAGCCTGAGT, CCTGCTAGGTCATGGACAGCTAATCTACAGTATG is higher in PBM binding z-score: -0.392 for the first, 0.931 for the second.

Going from TCTCGGAGGACACGATAGGTCAGAGCTCGACATC to GCGACTGGGGCAAAGCAGGTTACAATAAGGTTGG, the PBM binding z-score falls from 0.393 to 0.0569.

Compared with TCATATAGGTAAAGGAGAAAGTCGAACGATATGA, CGAACGAGGGCATGAGTTGATAACAAATGCCGAT is higher in PBM binding z-score: -0.866 for the first, -0.0778 for the second.

First: GCGACTCGGGCATCAGCAGGTTACCATAACTTAA
Second: CCTACTGGCCCATTCAGAGGTCATTGATCATATG
The PBM binding z-score of the first is lower: -0.36 for the first, 1.71 for the second.

Going from GGAACGAGGGCAAGTAGATAGCAGAGTTTGATGG to TCGAGAAGGTTAGTCGGGGCATTCAGCCAACATA, the PBM binding z-score rises from -0.115 to 0.0413.

Compared with ATCTCTAGGTAACAAGTTCACTGAAAGAGAGGAC, ACTAGCAGGCCAAGTTTGGGTCTCTCAAACAAAG is lower in PBM binding z-score: 1.03 for the first, -0.533 for the second.

First: TCTAGTTGGTCAAAGGGCACACACTCGAAATGCG
Second: CCTTACGGCTCACTCCAGGTTATAGCATCGGAGT
The PBM binding z-score of the first is lower: -0.0377 for the first, 0.628 for the second.

First: ATCTCTAGGTAAAAGATCAGTGAATCCCGAGGAT
Second: CCAGACAGGTGCAAGGTAACTCAGTCTGGTACGC
The PBM binding z-score of the first is lower: 0.125 for the first, 0.244 for the second.

Going from ATATGTAGATTAGCTGGGGTCATTCAGACTAGGC to ATAGACAGGTGATGAAGGTAACTCAGGCTATCAT, the PBM binding z-score falls from 3.01 to 0.156.

Going from TAGCCAAGGTCATGCGGGCCAGTATAGTGTCGGC to GCTGCTAGGTCAAGTTGGTCAGCTAACGGGTACG, the PBM binding z-score falls from 2.91 to 1.13.

Compared with ATCTCTAGGTAACAAGTTCAGTTAAAGAGAGGAC, ATACCAAGGTGATCGTGAGGTAGTTGATACTAAC is lower in PBM binding z-score: 1.16 for the first, 0.542 for the second.

Going from AGAATGAGGTTATTAAGACCAGGGAATTGCGGTC to TCTTGTAGATCAAGCAGGTTAAGAGAGCCTGAGT, the PBM binding z-score falls from 0.47 to -0.531.

Going from CAGCCTAGGGCAGGGCCAGTATAGGAGGAACGTT to CATACAGGGTCAGCTAGGCCAGAGGAGGGACGGC, the PBM binding z-score rises from -0.998 to 0.692.

Going from ATATGTAGGTTAAGGGTCATTCACGTTGGTTCGC to ATCGAAAGGTCGATGAGGTGAGTATACACCGTTT, the PBM binding z-score falls from 1.12 to 0.943.
